Assay outcomes deposited in PubChem BioAssay by Center for Chemical Genomics, University of Michigan.
This excerpt belongs to a sample that is enriched for hits.
Dicer processing – blocks human Dicer maturation of pre-miR-21 | z-score at 25 µM | 47,000 compounds, 6% hits | AID 1347074 | cat-ELCCA pre-miR-21 Dicer processing, chemiluminescence; hits give high values; in the data active = z-score above about 3, passing the limit was not always enough;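 note: higher signal means more uncleaved substrate so more Dicer inhibition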
Numbers stand for hits; n = inactive.

SMILES	Dicer processing
COc1ccc(/C(O)=C2\C(=O)C(=O)N(CCN(C)C)C2c2ccc(OC)c(OC)c2)cc1 (stereo unspecified)	n
Cc1ccc(F)cc1S(=O)(=O)Nc1ccc2c(c1)OCC1CCCN21 (stereo unspecified)	6.5
CCSc1nc2c(c(=O)[nH]1)C(c1cc(OC)ccc1OC)C1=C(CC(C)(C)CC1=O)N2 (stereo unspecified)	n
Cc1ccc(-c2cc3ccccc3[nH]2)cc1	16
COC(=O)/C(=C/C(=O)c1ccc(Cl)cc1)Nc1ccccc1	n
CCOC(=O)NC(=O)c1cn(Cc2ccccn2)c(=O)n(Cc2c(Cl)cccc2Cl)c1=O	n
O=C(CSc1nnc(-c2ccco2)n1-c1ccccc1Cl)c1ccc(F)cc1	n
O=C(COc1ccc(Cl)cc1)Nc1nccs1	n
Cc1ccc(S(=O)(=O)NNC(=O)c2[nH]c3ccc([N+](=O)[O-])cc3c2-c2ccccc2)cc1	6.7
CC(Oc1ccc(Oc2ccc(C(F)(F)F)cc2)cc1)C(=O)NNc1cnc2ccccc2n1 (stereo unspecified)	n
CCn1c(C(=O)OC)cc(=O)c2cc(OC)ccc21	n
CNC(=S)N(CCS(=O)(=O)c1ccc(Cl)cc1)Cc1cccs1	3.2
Cc1nc(COc2ccc(C(C)(C)C)cc2)sc1C(=O)NN	n
NC(=O)C1CCN(C(=O)Nc2cc3ccccc3s2)CC1	n
C=CCOc1ccc(/C(O)=C2/C(=O)C(=O)N(CCOC)C23C(=O)N(CC)c2ccccc23)cc1 (stereo unspecified)	n
Nc1cc(=O)[nH]c(SCc2ccc(Cl)cc2Cl)n1	n
CCC(c1ccccc1)c1nnc(N)s1 (stereo unspecified)	4.2
Cc1ccc(Cn2c(-c3nonc3N)nc3ccccc32)cc1	n
Cc1cc(C2C(=O)c3ccccc3C2=O)nc2ccccc12	n
O=C(CSc1nc2ncccc2[nH]1)Nc1ccc(Cl)cc1	n
O=C(Nc1ncc2c(n1)CC(c1ccccc1)CC2=O)c1ccc(-c2ccccc2)cc1 (stereo unspecified)	n
COC(=O)C1=C(C(=O)OC)SC(=C2C(=S)C(C)(C)Nc3c(OC)cccc32)S1	n
C=CCOc1ccc(/C=N/Nc2nc3c(c(=O)n(C)c(=O)n3C)n2C)cc1	n
O=C(c1ccccc1)n1ccc(-c2cccs2)n1	n
COc1cc(C2c3c(oc4ccccc4c3=O)C(=O)N2c2nnc(C)s2)ccc1OCCC(C)C (stereo unspecified)	n
SMILES	Dicer processing
Cc1cccc2c1N(C(=S)Nc1ccccc1Cl)CCC2	n
CC1(C)SC(c2ccc(C3NC(C(=O)O)C(C)(C)S3)cc2)NC1C(=O)O (stereo unspecified)	n
COc1ccc(Br)cc1C1C(C#N)=C(N)Oc2cc(O)ccc21 (stereo unspecified)	n
Cc1cc(NC(=O)CSc2nc(N)cc(=O)[nH]2)no1	n
COC(=O)c1scc(Br)c1OC	n
COc1ccccc1OCCN1CCN(C)CC1	4.77
CC1=C(C(=O)OC(C)C)C(c2ccccc2F)C2=C(CC(c3cccs3)CC2=O)N1 (stereo unspecified)	n
COc1ccc(/C(C#N)=C/c2cn[nH]c2)cc1	n
O=C(Cn1cccc(C(F)(F)F)c1=O)c1ccccc1	n
O=S(=O)(Nc1cccc2ccccc12)c1cccs1	n
N#CC1=C(N)Oc2n[nH]c(-c3ccccc3)c2C1c1ccc(Cl)cc1 (stereo unspecified)	n
O=C(NC1CCCCC1)c1cnn2c1NC(c1ccc(Br)cc1)CC2C(F)(F)F (stereo unspecified)	5.6
CCOC(=O)c1csc(-c2cn(-c3ccccc3)c(=O)n(C)c2=O)n1	n
CC1C/C(=N\Nc2ccc(I)cc2)c2cc(Cl)ccc2S1(=O)=O (stereo unspecified)	3.98
Cc1cc(=O)n(-c2nc3ccccc3[nH]2)[nH]1	4.3
COc1cc([N+](=O)[O-])c(OC)cc1SCC(=O)NNC(=S)Nc1cccc(Cl)c1C	n
Nc1ccc(-c2nc3ccccc3o2)c(O)c1	n
COc1cc(/C=N/NC(=S)N/N=C/c2ccc(O)c(OC)c2)ccc1O	3.9
COc1cc2nc(NC(=O)c3ccc(C(C)(C)C)cc3)sc(=O)c2cc1OC	n
CN(C)c1ccc(CNC2CCCCC2)cc1	n
COc1cccc(C2C(C#N)=C(N)Oc3n[nH]c(C(C)(C)C)c32)c1 (stereo unspecified)	n
CCOC(=O)N1CCC(N2CCN(S(C)(=O)=O)CC2)CC1	5
COC(=O)/C=C1\SC(=Nc2ccc(Cl)cc2)N(c2ccc(Cl)cc2)C1=O	n
CC(C)(C)c1ccc2c(c1)CN(c1ccc(C(=O)O)cc1)CO2	3.9
CC(=O)Oc1ccc(C2C(C(=O)OCC(C)C)=C(C)NC3=C2C(=O)CC(c2cccs2)C3)cc1 (stereo unspecified)	n
SMILES	Dicer processing
O=C1/C(=C\c2cccs2)N=C(c2ccccc2)N1Cc1ccc(Cl)cc1	n
CC1=C(C#N)C(c2ccc(Br)cc2)C2=C(CCCC2=O)N1 (stereo unspecified)	n
Nc1ccc(C(=O)OCCCc2nc3ccc(N)cc3[nH]2)cc1	n
CC1SC(c2cccnc2)N(c2ccc(Cl)cc2)C1=O (stereo unspecified)	n
O=C(O)c1cscc1Sc1ccc(Cl)cc1	n
CCOC(=O)c1cc2ccccc2oc1=O	n
CC1(C)CC(=O)C2=C(C1)c1c(ccc3ccccc13)NC2c1ccc(O)c(O)c1 (stereo unspecified)	13
O=S(=O)(c1ccc(Cl)cc1)N1CCC(Cc2ccccc2)CC1	n
Cc1oc2cc(OC(C)C(=O)O)ccc2c(=O)c1-c1ccc(Br)cc1 (stereo unspecified)	n
Cc1ccnc(NC(NC(=O)c2ccccc2C)(C(F)(F)F)C(F)(F)F)c1	n
Cc1noc(/C=C/c2ccc(Sc3ccc(Cl)cc3)o2)c1[N+](=O)[O-]	n
C(=N\Nc1nc2ccccc2s1)/c1ccco1	3.8
CC1(C)CC(=O)C=C(SCCS(=O)(=O)c2ccc(Cl)cc2)S1	n
CCOCCOC(=O)C1=C(C)NC2=C(C(=O)CC(c3cccs3)C2)C1c1ccc(F)cc1 (stereo unspecified)	n
NC(=O)C1CCN(C(=O)CN2C(=O)c3cccc4cccc2c34)CC1	n
Cc1c(C)c(C)c2[nH]c(-c3ccc4c(c3)OCO4)nc2c1C	n
CC(=O)CSC(=Nc1ccc(Cl)cc1)NC(=O)c1c(F)cccc1Cl	n
CSc1sc(-c2nc(C(C)(C)C)cs2)c2c1C(=O)CCC2	n
O=[N+]([O-])c1ccc(S(=O)(=O)c2cc(Cl)ccc2Cl)[n+]([O-])c1	n
CCOc1ccc(-c2nc(-c3ccc(Cl)cc3)no2)cc1OCC	3.65
CCOc1cc(C2Nc3ccccc3NC3=C2C(=O)CC(c2ccccc2)C3)cc(Cl)c1O (stereo unspecified)	n
CC1(C)CC(=O)C2=C(C1)N1C(=C(C#N)C2c2cccs2)N=C(N)c2ccccc21 (stereo unspecified)	n
COCCNC(=O)c1nn2c(C(F)(F)F)c3c(nc2c1Cl)-c1ccccc1CC3	4.73
COc1ccc(C2CC(=O)C3=C(C2)Nc2ccccc2NC3c2ccc(OC(C)=O)cc2)cc1OC (stereo unspecified)	n
CCCN1C(=O)C2(/C(=C(/O)c3ccc(C)cc3)C(=O)C(=O)N2CCCN(C)C)c2ccccc21 (stereo unspecified)	n
